PAFAH1B3 inh: inhibitors of human PAFAH1B3; recombinant PAFAH1B3, FP-rhodamine probe, fluorescence polarization; 340,000 compounds, 0.28% hits; Q15102; AID 492972; inhibition, % at 3.39 µM;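 active = inhibition above the screen-wide average of all tested compounds plus 3 SD, cut at about 25% in these data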
PP1 inh: PP1-alpha (human) inhibition in PP5 counter-screen; P62136; purified PP1alpha, OMFP fluorescence; inhibition, % at 6.7 µM; 320,000 compounds, 0.9% hits; AID 2235;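 active = inhibition above the mean inhibition of all tested compounds plus 3 SD, computed separately for each screening campaign, cut at about 15% in these data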
PP5 primary: inhibitors of human protein phosphatase 5 (PP5) | AID 1987 | inhibition, % at 6.7 µM | 320,000 compounds, 0.18% hits | P53041 | purified PP5c, OMFP substrate fluorescence;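 active = inhibition above the campaign's mean inhibition across all tested compounds plus 3 SD, cut at about 9.5% in these data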
Target sequence (P53041 whole entry, looked up): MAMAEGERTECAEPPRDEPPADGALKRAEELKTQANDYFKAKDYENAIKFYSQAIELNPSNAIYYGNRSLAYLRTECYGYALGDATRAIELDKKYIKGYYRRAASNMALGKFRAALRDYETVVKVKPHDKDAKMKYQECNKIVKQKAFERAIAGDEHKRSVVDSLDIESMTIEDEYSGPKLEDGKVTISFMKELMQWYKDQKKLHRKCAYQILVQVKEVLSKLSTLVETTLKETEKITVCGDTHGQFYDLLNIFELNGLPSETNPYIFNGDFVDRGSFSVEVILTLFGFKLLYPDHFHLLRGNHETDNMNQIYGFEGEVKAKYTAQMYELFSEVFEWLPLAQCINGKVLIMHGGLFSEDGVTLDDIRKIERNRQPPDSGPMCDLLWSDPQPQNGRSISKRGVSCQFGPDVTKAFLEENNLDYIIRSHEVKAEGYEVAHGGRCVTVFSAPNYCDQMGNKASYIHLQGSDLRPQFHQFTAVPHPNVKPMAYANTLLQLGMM
PAFAH2 FP inh: inhibitors of human PAFAH2; Q99487; recombinant PAFAH2, FP-rhodamine activity probe, fluorescence polarization; inhibition, % at 3.39 µM; 340,000 compounds, 0.99% hits; AID 492956;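 active = inhibition above the mean over all tested compounds plus 3 SD, cut at about 30% in these data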;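 note: inhibitors block probe labeling of enzyme so polarization drops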
PAFAH1B2 inh: blocks human PAF acetylhydrolase 1b catalytic subunit 2; P68402; recombinant PAFAH1B2, FP-rhodamine activity probe, fluorescence polarization; inhibition, % at 3.39 µM; 340,000 compounds, 1.2% hits;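 active = inhibition above the mean of all tested compounds plus 3 SD, cut at about 24% in these data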
pPAFAH inh: inhibitors of human plasma PAF acetylhydrolase (pPAFAH); Q13093; recombinant pPAFAH, FP-rhodamine probe fluorescence polarization; inhibition, % at 3.39 µM; 330,000 compounds, 1.5% hits;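 active = inhibition above the mean inhibition across the screen plus 3 SD, cut at about 25% in these data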;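 note: inhibitors block binding of the rhodamine activity-based probe so polarization drops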
PAFAH2 confirm: confirmation of human PAFAH2 inhibitors; recombinant PAFAH2, FP-rhodamine activity probe, fluorescence polarization; shares compounds with PAFAH2 FP inh; inhibition, % at 3.39 µM; 2,300 compounds, 65% hits;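 active = mean inhibition over three repeats above a set limit taken from the earlier primary screen, cut at about 30% in these data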;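 note: inhibitor blocks binding of rhodamine activity probe so polarization falls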
Numbers stand for hits; . = inactive; / = no result shown. This is a sample that favours compounds with a hit; in the whole collection about 3.4% have one here.

SMILES | PAFAH1B3 inh | PP1 inh | PP5 primary | PAFAH2 FP inh | PAFAH1B2 inh | pPAFAH inh | PAFAH2 confirm
CCOCC(O)CNC(=O)c1ccc2nc(Cc3ccc(OC)c(OC)c3)oc2c1 (stereo not drawn) | . | . | . | . | . | . | /
CC(NC(=O)COC(=O)c1ccc(Br)o1)c1ccccc1 (stereo not drawn) | . | / | / | . | . | / | /
O=C(COC(=O)C1CC1)Nc1ccc2c(c1)OCO2 | . | . | . | 67 | . | . | 54
O=C1CCC/C=C/C[C@H](CC(=O)N(CCO)Cc2ccccc2)C(=O)N[C@@H](Cc2ccccc2)CO1 | . | / | / | 45 | . | . | .
Cn1c(SCC(=O)Nc2ccc(N3CCOCC3)c(Cl)c2)nnc1C(O)c1ccccc1 (stereo not drawn) | . | . | . | . | . | . | /
COc1cccc(C(=O)OCC(=O)c2ccc(Br)s2)c1OC | . | . | . | 62 | . | . | 52
CC(C)CNC(=O)COC(=O)c1ccc(Cl)c(S(N)(=O)=O)c1 | . | . | . | . | . | . | /
O=C(COC(=O)c1ccc2c(c1)OCO2)NCc1ccc(Cl)cc1 | . | . | . | 44 | . | . | 40
Cc1ccc(NC(=O)NCc2ccc3c(c2)OCO3)c(C)c1 | . | . | . | . | . | . | /
O=c1c(C/C=C/c2ccccc2)c(O)ccn1Cc1cccc(Cl)c1 | . | . | . | . | . | . | /
CCN(c1ccc(NC(=O)COC(=O)c2ccc(C)s2)cc1)C(C)C | . | . | . | 46.5 | . | . | 40.0
COc1cc(C2c3c(n[nH]c3C)C(=O)N2c2ccc(Br)cc2)ccc1O (stereo not drawn) | . | . | . | . | . | . | /
O=C1CCC/C=C\C[C@@H](CC(=O)N(CCO)Cc2ccccc2)C(=O)N[C@H](Cc2c[nH]c3ccccc23)CO1 | . | / | / | . | . | . | /
O=C(CSc1nc(-c2cccs2)cc(C(F)(F)F)n1)Nc1cc(OCC(F)(F)F)cc([N+](=O)[O-])c1 | . | . | . | . | . | . | /
O=c1c2ccccc2nc2n1-c1ccccc1CCC2 | . | . | . | . | . | . | /
COc1cc(C(=O)OCC(=O)NC2CCCCC2)cc(OC)c1OC | . | / | / | 41 | . | . | .
COc1cc(C(=O)OCC(=O)NC2CCCCCC2)ccc1OCC(C)C | . | . | . | 88 | . | . | 83
COc1cc(OC)c(N(C)C(=O)c2cc3c(s2)-c2ccccc2S(=O)(=O)C3)cc1Cl | . | . | . | 31 | . | . | .
Cn1ccc(C(=O)OCC(=O)Nc2ccccc2Cl)n1 | . | / | / | 38.5 | . | / | .
COc1cccc(C(=O)OCn2nnc3ccccc3c2=O)c1OC | . | . | . | 50.3 | . | . | 45.4
O=C(c1cc(-c2ccc(Cl)cc2Cl)on1)N1CCOCC1 | . | . | . | 37 | . | . | .
O=C(OCC(=O)c1ccc(Br)s1)c1ccc(O)cc1 | . | / | / | 66 | . | . | 61
O=C(COC(=O)CNC(=O)c1ccccc1)Nc1ccc(Cl)cn1 | . | / | / | . | . | . | /
CCOc1cc(C(=O)OCC(=O)Nc2ccc(Cl)cn2)ccc1OCC(=O)N1CCOCC1 | . | . | . | 83.2 | . | . | 71.3
COc1cc(NC(=O)CCNC(=O)Cn2cnc3ccccc3c2=O)cc(OC)c1OC | . | . | . | . | . | . | /
SMILES | PAFAH1B3 inh | PP1 inh | PP5 primary | PAFAH2 FP inh | PAFAH1B2 inh | pPAFAH inh | PAFAH2 confirm
O=C(COC(=O)c1nc(Cl)ccc1Cl)Nc1ccccc1OC(F)F | . | . | . | . | . | . | /
COc1ccc(OCC(O)Cn2cnc(-c3ccc(Br)cc3)c2)cc1 (stereo not drawn) | . | . | . | . | . | . | /
CCOc1ccc(C(=O)OCC(=O)NC2CCCCCCC2)cc1 | . | . | . | 93 | . | . | 86
CCn1cnc2cc(NCc3ccncc3)ccc21 | . | . | . | . | . | . | /
CNc1ccc(Br)cc(C(=O)/C=C/c2cccc(Cl)c2Cl)c1=O | . | / | / | 44 | . | / | .
Nc1ccc(C(=O)OCC(=O)NC2CC2)cc1[N+](=O)[O-] | . | . | . | 59.3 | . | . | 47.8
Cc1cc(C)cc(C(=O)OCC(=O)NC2CCCC2)c1 | . | . | . | 43 | . | . | .
O=C(CC1NC2CCCCC2NC1=O)Nc1cccc(C(F)(F)F)c1 (stereo not drawn) | . | . | . | 35.7 | . | . | .
CC(NC(=O)c1cc(-c2ccc(Br)cc2)on1)c1ccccc1 (stereo not drawn) | . | . | . | . | . | . | /
Nc1ccc(C(=O)OCC(=O)N2CCc3ccccc3C2)cc1[N+](=O)[O-] | . | . | . | 50.9 | . | . | 45.7
CC(=O)Nc1cccc(C(=O)OCC(=O)NC(C)c2ccc(F)cc2)c1 (stereo not drawn) | . | . | . | 46.3 | . | . | 36.0
Cc1ccc(-n2[nH]c(C)c(/C=N/c3ccccn3)c2=O)cc1 | . | . | . | . | . | . | /
COc1cccc(-c2nc(NC3CCCC3)c3ccccc3n2)c1O | . | . | . | . | . | . | /
COc1cc(C(=O)OCC(=O)NC2CCCCC2)cc2c1OCCO2 | . | . | . | 74 | . | . | 66
O=C(ON=C1CCN(S(=O)(=O)c2ccccc2)CC1)c1cccc(Cl)c1 | . | . | . | 82 | . | . | 79
O=C(CSc1nnc(-c2ccccc2)n1-c1ccccc1)c1cccs1 | . | . | . | 43 | . | . | .
O=C(NNC(=O)c1ccccc1-n1cccc1)c1cccc(Cl)c1 | . | . | . | . | . | . | /
COc1ccc(-c2c(=O)n(OCc3nc4ccccc4[nH]3)c3ccccc3[n+]2[O-])cc1 | . | . | . | . | . | . | /
COC(=O)N/N=C1\CCCc2ccccc21 | . | . | . | . | . | . | /
CC1CCCCN1S(=O)(=O)c1ccc(C(=O)Nc2ccccc2-c2nc3ccccc3[nH]2)cc1 (stereo not drawn) | . | . | . | 37.0 | . | . | .
CN(C)S(=O)(=O)c1ccc(C(=O)OCC(=O)NCc2ccccc2)cc1 | . | . | . | . | . | . | /
O=c1[nH]nc(SCc2ccccc2)c(=O)[nH]1 | . | . | . | . | . | . | /
O=C(CSc1nnc(NC(=O)C2CC2)s1)Nc1ccccc1 | . | . | . | . | . | . | /
CC1CCC(NC(=O)COC(=O)c2ccco2)CC1 (stereo not drawn) | . | . | . | 66.9 | . | . | 64.8
O=C(COc1ccc(Cl)cc1)Nc1nnc(-c2ccc3c(c2)CCCC3)o1 | . | . | . | . | . | . | /
SMILES | PAFAH1B3 inh | PP1 inh | PP5 primary | PAFAH2 FP inh | PAFAH1B2 inh | pPAFAH inh | PAFAH2 confirm
COc1ccc(CCC(=O)NC2CCCN(Cc3ccc(Cl)cc3)C2)cc1OC (stereo not drawn) | . | . | . | . | . | . | /
O=C(Nc1cccc(F)c1)c1c(O)c2ccccc2[nH]c1=O | . | . | . | . | . | . | /
CN(Cc1ccccc1F)C(=O)c1ccc(NS(=O)(=O)c2ccc3[nH]c(=O)[nH]c3c2)cc1 | . | . | . | . | . | . | /
O=C(COC(=O)CC1CCCC1)Nc1ccccc1[N+](=O)[O-] | . | . | . | 57 | . | . | 51
O=C(O)COc1ccccc1/C=N/NC(=O)CN1CCN(Cc2ccccc2Cl)CC1 | . | . | . | . | . | . | /
CCN(CC(=O)NCc1ccc(Cl)cc1)C(=O)/C=C/c1ccc(C#N)cc1 | . | . | . | . | . | . | /
